PAX8 reporter: inhibitors of PAX8-driven TPO luciferase reporter, primary screen, RMG-I cells, single concentration. SteadyGlo, 24 h. inhibition, % at 12.6 µM. 360,000 tested, 1.2% active;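 active = mean replicate inhibition at least 60% with every replicate also reaching 60%; inconclusive = only one of the two criteria is met; inactive = mean below 60% and not all replicates reaching 60%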;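 also: luciferase light reporting Pax8 driven TPO promoter activity; plate controls were median of neutral control wells for no effect and mitoxantrone controls for full effect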
EWS-Fli block: EWS/Fli-driven NR0B1 reporter inhibitors, primary screen, A673 cells, NR0B1 luciferase, luminescence, MLPCN library. viability-normalised. inhibition, % at 12.6 µM. 350,000 tested, 0.67% active. AID 651661, 2012;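 active = mean inhibition of at least 50% after viability correction, with every replicate also passing that limit; inconclusive = mean reaches 50% but only one of two replicates passes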;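 also: firefly luciferase signal divided by Alamar Blue viability fluorescence both relative to DMSO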
MITF TRPM1 inh: inhibitors of MITF-dependent TRPM1 promoter reporter, primary screen, cell-based, SK-MEL-5, single point, luciferase. SK-MEL-5 TRPM1 promoter luciferase, 24 h. inhibition, % at 12.5 µM. 330,000 tested, 0.83% active. AID 488899, 2010;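 active = mean inhibition across replicates of 60% or more, whatever share of single replicates reaches that level; inconclusive = some that reach 60%, reason not given; inactive = mean inhibition across replicates below 60%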
esBAF inh: Bmi1 luciferase reporter increase in mESCs, primary screen, esBAF inhibitor project, mouse ES cells, Bmi1 luciferase knock-in, single point | 24 h; 100% = twice the neutral-well signal | reporter increase, % at 12.5 µM | 350,000 tested, 2% active | AID 602393, 2012; in the data active = activation above about 40%; inconclusive = no clear call, values can overlap the other calls;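 also: 0% = median of the plate's neutral control wells and 100% = double that signal; a rise in the Bmi1 reporter signal indicates esBAF inhibition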
Wnt act: Wnt/beta-catenin pathway activators, primary screen, cell-based, plate reader, single point | Wnt/beta-catenin reporter cell assay, activator | activation, % at 9.35 µM | 300,000 tested, 1.2% active; in the data active = activation above about 30%, passing the limit was not always enough; inconclusive = no clear call, values can overlap the other calls;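 also: 0% = neutral control wells and 100% = positive control wells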
MITF TRPM1 HTS: activators of MITF-driven TRPM1 promoter reporter, primary screen, cell-based, SK-MEL-5, luciferase, single point | SK-MEL-5 TRPM1-promoter luciferase, 24 h; % of positive control, neutral wells = 0 | activation, % at 12.5 µM | 300,000 tested, 0.75% active;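 active = mean activation of at least 80% with every replicate also reaching 80%; inconclusive = mean reaches 80% but some replicate falls short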;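 also: 0% = neutral control wells and 100% = parthenolide positive control wells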
Active calls of the source: *; u = inconclusive; x = no result given. The list is not random: actives were taken first. Their share in the collection is about 4%.

SMILES	PAX8 reporter	EWS-Fli block	MITF TRPM1 inh	esBAF inh	Wnt act	MITF TRPM1 HTS
O=C(c1cccnc1)N1CC(=O)N2[C@@H](CO)[C@@H](c3ccc(C#CCC4CCCC4)cc3)[C@@H]2C1	12	2	x	x	x	x
CO[C@@H]1CC[C@@H]2CCN(C)C(=O)CCCN(C)C(=O)c3cccc(C#N)c3OC[C@H]1O2	2	5	x	5	x	x
CCC(=O)Nc1nc2cc(OC)ccc2s1	-133	x	-35	17	59*	x
N#C[C@@H]1N[C@H](CO)[C@@H]1c1ccc(C#Cc2ccccc2F)cc1	-174	-108	x	21	x	x
NC(=O)c1ccsc1NC(=O)c1ccc2c(c1)CCCC2	-4	11	12	-39	24	-12
CSc1ccc(C2NC(=O)c3ccccc3N2)cc1 (centres undefined)	-4	21	-15	65*	23	x
CC=Cc1ccc2n(c1=O)C[C@H]1[C@H](CO)[C@@H](C(=O)NCc3ccc(F)cc3)N(Cc3cncnc3)[C@@H]21 (mixture of isomers)	x	1	x	0	x	x
CCOC(=O)CC(=O)Nc1ccc(C(=O)OCC)cc1	x	x	-8	14	x	13
CCCCn1c(N)c(N(CCC(C)C)C(=O)COC(=O)c2ccc([N+](=O)[O-])s2)c(=O)[nH]c1=O	91*	6	80*	-7	-3	-79
C[C@H](CO)N1C[C@H](C)[C@@H](CN(C)C(=O)c2cccc(F)c2)Oc2cc(C#CC3CCCC3)ccc2S1(=O)=O	x	30	x	x	x	x
O=C(c1ccco1)N1CCN(C(=O)c2ccco2)CC1	-6	0	x	x	0	x
O=C(C[C@@H]1CC[C@H]2[C@@H](COC[C@H](O)CN2Cc2ccc(F)cc2)O1)NCc1ccccc1Cl	11	5	x	-5	x	x
Cc1cccc(C(=O)O/N=C(\N)c2cccc([N+](=O)[O-])c2)c1	x	-90	-31	x	19	41
CC(=O)N1C[C@H]2[C@@H](c3ccccc31)[C@@H](CO)N2C(=O)CC1CC1	-17	-10	x	-1	x	x
Nc1ccccc1SC(CC(=O)c1ccccc1)c1cccc([N+](=O)[O-])c1 (centres undefined)	-65	1	x	u	-21	x
COc1ccc2nc(-c3ccccc3)nc(C3CCCCC3)c2c1	-21	-5	-14	16	-8	15
Cc1cc(C(=O)NCCc2ccccc2)ccc1[N+](=O)[O-]	x	-85	-82	25	17	92*
Cn1cnc(S(=O)(=O)N[C@H]2CC[C@H](CC(=O)Nc3ccc(-c4ccccc4)cc3)O[C@H]2CO)c1	-1	-3	x	-3	x	x
Cc1ccc(NC(=O)N(C2=NCC(C)S2)c2ccccc2)cc1 (centres undefined)	x	x	-86	43*	x	u
Cc1cccc2c1-c1sc(C(=O)N3CCCCC3)cc1CO2	-262	-112	-89	68*	23	88*
Nc1cc(Cl)ccc1C(=O)OCC(=O)N1CCCCCC1	-132	-15	-78	53*	9	73
CCCNC(=O)N(C)C[C@@H]1Oc2ncc(-c3ccccc3F)cc2C(=O)N([C@H](C)CO)C[C@@H]1C	-16	-182	x	-3	x	x
CCOC(=O)C1=C(CCl)NC(=O)NC1c1ccc2c(c1)OCO2 (centres undefined)	6	21	69*	5	0	-69
COCCOC(=O)N1C(=O)[C@@]2(c3cc(C#CC4=CCCCC4)ccc31)[C@H](c1ccccc1OCCO)N1[C@H](c3ccccc3)[C@H](c3ccccc3)OC(=O)[C@H]1[C@@H]2C(=O)NC[C@H](O)c1ccccc1	51	5	x	x	x	x
Cc1noc(C)c1S(=O)(=O)Nc1ccc2c(c1)C(=O)N([C@@H](C)CO)C[C@@H](C)[C@H](CN(C)Cc1ccc(C(F)(F)F)cc1)OCCCC[C@H](C)O2	64*	x	x	21	x	x
SMILES	PAX8 reporter	EWS-Fli block	MITF TRPM1 inh	esBAF inh	Wnt act	MITF TRPM1 HTS
C[C@@H]1CN([C@H](C)CO)C(=O)Cc2cc(NC(=O)Nc3ccccc3)ccc2O[C@@H]1CN(C)Cc1ccc(-c2ccccc2)cc1	11	-6	x	4	x	x
CCNC(=O)C[C@@H]1CC[C@H]2[C@@H](COC[C@@H](O)CN2C(=O)C2CC2)O1	-1	-22	x	3	x	x
Cc1ccc(/C=C/C(=O)c2ccc([N+](=O)[O-])o2)cc1	27	64*	x	x	10	x
C[C@@H]1CN([C@H](C)CO)C(=O)c2cc(NS(C)(=O)=O)ccc2O[C@@H]1CN(C)Cc1ccc(Cl)c(Cl)c1	21	-2	x	1	x	x
CC(=O)N1[C@H](CO)[C@@H](c2ccccc2)C12CN(C(=O)c1ccccc1)C2	8	-2	x	x	x	x
C[C@H]1CCCCO[C@H](CN(C)C(=O)Nc2ccc(C(F)(F)F)cc2)[C@@H](C)CN([C@@H](C)CO)C(=O)c2cc(NS(=O)(=O)c3ccccc3)ccc2O1	79*	20	x	-22	x	x
CCCC(=O)NC1CCc2cc(OC)c(OC)c(OC)c2-c2ccc(OC)c(=O)cc21 (centres undefined)	78*	24	49	x	-9	x
Cc1cc(C)cc(N=c2c([N+](=O)[O-])nn(-c3ccc4c(c3)OCCO4)n2O)c1	100*	-8	7	12	-7	-7
Cc1ccc(C)c(NC(=O)N2CCc3ccccc3C2)c1	x	-41	-26	38	2	28
COc1cc(C2c3cc4c(cc3CC3COC(=O)N32)OCO4)cc(OC)c1OC (centres undefined)	72*	u	17	x	-9	x
CN(C(=O)COC(=O)/C=C/c1ccc2ccccc2n1)c1c(N)n(Cc2ccccc2)c(=O)[nH]c1=O	86*	14	48	-4	0	-48
COc1ccccc1NC(=O)NC(=O)c1ccccc1	-54	-66	-46	62*	47*	x
Cc1n[nH]c(C)c1CCC(=O)N/N=C/c1c(C)[nH]c2ccccc12	85*	27	6	x	1	x
O=C(CSc1nncs1)Nc1ccc(N2CCCCC2)cc1	-60	-21	-21	57*	14	25
Cc1noc(C)c1NC(=O)NCC[C@H]1CC[C@@H](NC(=O)c2ccc(F)cc2)[C@H](CO)O1	-6	3	x	3	x	x
Nc1nc2ccccc2n1/N=C/c1ccc([N+](=O)[O-])s1	52	x	66*	x	x	-66
Cc1ccc(NCC(=O)c2ccc(C)cc2)cc1	-86	-68	-82	-37	15	84*
CCCOc1ccc(/C=N/Nc2cccc([N+](=O)[O-])c2)c(O)c1	-102	x	-80	x	x	84*

Bioassay records: PubChem, Broad Institute
